Assay outcomes (PubChem BioAssay)
Rab9 promoter act = activates the Rab9 promoter | Huh7 Rab9 promoter-luciferase reporter, luminescence, 24 h | Potency, µM (titrated, usually from 9.22 µM), for the others: at the top dose activation, negative = inhibition, usual class: activators | 2.8% of 320,000 active | AID 485297; further: % of control where 0% means no effect; nearly all actives have a fitted effect of over 60% in size
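Using Huh7 cells stably transfected with Rab9 promoter–luciferase, compounds were incubated 24 h at 37 °C, 5% CO2; luciferase luminescence was read 10 min after reagent addition.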
NPC1 promoter act = activators of NPC1 promoter; Huh7 NPC1 promoter luciferase reporter, 24 h; Potency, µM (series often up to 9.22 µM), inactives show at the highest dose activation, most hits filed as activators; 2.4% of 320,000 active; AID 485313; further: % of control where 0% means no effect; nearly all actives have a fitted effect of over 60% in size
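Stably transfected Huh7 (NPC1 promoter→luciferase), 1500 cells/well in Opti-MEM + 10% FBS, 2 h settle, then compound 24 h at 37 °C. Luminescence after 10 min with Amplite reagent.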
ELG1 genotox = inducers of genotoxicity in HEK293T ELG1-luciferase cells; 1.3% of 330,000 active; Potency, µM (titrated, usually from 46 µM), for inactives: at the top dose activity change, positive = activation, usual class: activators; AID 504466; HEK293T ELG1-luciferase reporter, luminescence, 16 h; further: % of control where 0% means no effect; nearly all actives have a fitted effect of over 60% in size
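Step 1: seed 2,000 HEK293T ELG1-luciferase cells per well. Step 2: add compound or DMSO, incubate 16 hr at 37 °C. Step 3: ONE-Glo, 30 min at room temperature, read luminescence.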
SMN2 splice enh = enhancers of SMN2 splice variant expression | HEK293 SMN2-luciferase splicing reporter, luminescence, 30-36 h | Potency, µM (highest dose often 46.1 µM), inactives show top-dose activity change, positive = activation, actives largely listed as activators | 2.8% of 210,000 active; further: % of control where 0% means no effect; nearly all actives have a fitted effect of over 55% in size
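HEK293 cells carry an SMN2 […]–luciferase reporter in which exon 7 inclusion puts luciferase in frame. Cells were plated 10-12 h before compound addition, then incubated 30-36 h at 37C. ONE-Glo luminescence was read; sodium butyrate at 4.5 mM final served as control.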
FLuc modulator = firefly luciferase modulation, counter-screen for miR-21 project; Potency, µM (titrated, usually from 57.5 µM), for the others: at the highest dose activity change, negative = inhibition, usual class: inhibitors; AID 588342; 6.9% of 360,000 active; purified FLuc, Km substrates, luminescence inhibition; P08659;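 further: plate controls were vehicle for no effect and reference inhibitor for full effect; nearly all actives have a fitted effect of over 55% in size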
Target sequence (P08659 whole entry, looked up): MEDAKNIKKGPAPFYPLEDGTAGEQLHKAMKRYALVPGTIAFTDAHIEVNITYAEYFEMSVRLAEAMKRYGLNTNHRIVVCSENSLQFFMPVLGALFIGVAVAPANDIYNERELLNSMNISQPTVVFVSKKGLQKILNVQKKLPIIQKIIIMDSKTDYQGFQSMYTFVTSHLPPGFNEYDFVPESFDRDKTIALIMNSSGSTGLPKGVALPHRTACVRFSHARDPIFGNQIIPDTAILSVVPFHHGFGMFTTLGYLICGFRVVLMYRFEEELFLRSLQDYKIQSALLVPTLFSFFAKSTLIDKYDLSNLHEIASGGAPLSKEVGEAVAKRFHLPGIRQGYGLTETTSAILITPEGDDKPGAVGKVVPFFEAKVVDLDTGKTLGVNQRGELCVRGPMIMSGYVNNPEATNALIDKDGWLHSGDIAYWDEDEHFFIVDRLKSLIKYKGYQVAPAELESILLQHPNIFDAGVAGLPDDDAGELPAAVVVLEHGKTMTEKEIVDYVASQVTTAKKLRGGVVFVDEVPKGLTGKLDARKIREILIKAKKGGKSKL
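Purified P. pyralis luciferase, 10 nM final, with Km-level 10 uM D-luciferin and 10 uM ATP in 50 mM Tris acetate pH 7.5, 10 mM Mg acetate, 0.01% Tween-20, 0.05% BSA; 6-point qHTS titration about 60 µM downward; luminescence read.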
uPA generation = blocks generation of uPA at the cell surface. cell surface uPA generation assay, qHTS. Potency, µM (titrated, usually from 38.3 µM), for inactives: at the highest dose activity change, negative = inhibition, hits mostly inhibitors. 0.31% of 330,000 active; active means well fitted inhibition curve with a large enough effect; inconclusive means small, poorly fitted or top-dose-only effect; inactive means no such curve, though single readings can be large or run the other way; tested in mouse RAW 264.7 cells; further: on the % scale 0 is the no-effect control and ±100 the full control effect; nearly all actives have a fitted effect of over 55% in size
An asterisk follows results filed as active; ? = inconclusive; nt = not tested or not shown; [ ] = remark or other dose. Hits are enriched below; roughly 7.3% of the tested compounds scored in any of these assays. Unless noted, the call rests on the fitted dose curve; in most records, active means well fitted curve in the direction sought with a large enough effect; inconclusive means small, poorly fitted or top-dose-only effect, or another doubt; inactive means no such curve, though single readings can be large; an effect the other way counts as inactive or inconclusive. Potency means the concentration at half of the fitted maximal effect.

SMILES	Rab9 promoter act	NPC1 promoter act	ELG1 genotox	SMN2 splice enh	FLuc modulator	uPA generation
O=C(N/N=C\c1ccoc1)c1ccco1	9%	0%	7%	nt	-11%	7%
CCOC(=O)c1sc(NC(=O)c2sccc2C)cc1C	0.56µM*	0.63µM*	2.6µM*	6.3µM*	1.7µM*	-7%
Cc1c(/C=N\NC(=O)c2ccc([N+](=O)[O-])cc2)cnn1C	2%	1%	1%	0%	-17%	-2%
COc1ccc(-c2nc(SCC(=O)Nc3c(C)cc(C)cc3C)n[nH]2)cc1	nt	nt	nt	nt	15µM*	nt
O=C(N/N=C/c1ccc(N2CCOCC2)cc1)c1ccccn1	2.2µM*	2.5µM*	?	nt	6.7µM*	?
Cc1ccc(C(=O)NCCSc2c[nH]c3ccccc23)cc1C	nt	nt	nt	-2%	-3%	nt
COc1ccccc1CNC(=O)CSc1ncc2c(n1)-c1cc(Cl)ccc1N(Cc1ccccc1)S2(=O)=O	nt	nt	nt	nt	2%	nt
COc1ccccc1N=C1NC(=O)/C(=C/c2ccc(N(C)C)cc2)S1	4%	-11%	?	nt	1.1µM*	?
CC(C)n1nnc(-c2ccc(OCc3ccccc3F)cc2)n1	1.6µM*	2.8µM*	?	nt	6µM*	11%
Cc1ccc(C(=O)Nc2nc(-c3ccccn3)cs2)cc1S(=O)(=O)N1CCOCC1	-15%	-10%	2%	nt	?	?
CC1CCN(C(=O)CSc2nc3c([nH]c4ccccc43)c(=O)n2-c2ccccc2)CC1	nt	nt	nt	nt	0%	nt
CCC(C)C(NC(=O)c1ccccc1NC(=O)c1ccccc1)C(=O)O (centres undefined)	0%	-2%	-2%	nt	3%	0%
O=C1[C@@H]2[C@@H](C(=O)N1c1ccc(OCc3ccccc3)cc1)[C@@H]1c3ccccc3[C@@H]2[n+]2ccccc21	nt	nt	nt	3%[9.22 µM]	nt	nt
Cc1nc(NC(=O)c2ccccc2)sc1-c1csc(N)n1	29%	?	0%	-41%	9.5µM*	-9%
CCOC(=O)COc1c(-c2ccc(OC)cc2)oc2ccccc2c1=O	-7%	-3%	1%	-16%	-10%	0%
COC(=O)N/N=C\c1cccc(OC(=O)c2cccs2)c1	-4%	-2%	7%	6%	-15%	0%
Cc1ccccc1C(=O)Nc1ccccn1	nt	nt	nt	-19%	-13%	2%
NC(=O)C1CCN(c2nc(-c3ccc(C(F)(F)F)cc3)cs2)CC1	nt	nt	nt	nt	17µM*	nt
COc1ncccc1-c1nnn(-c2ccc(F)cc2)n1	4µM*	2.8µM*	9.2µM*	nt	5.4µM*	?
CC1CCCO1 (centres undefined)	nt	nt	nt	2%	nt	nt
C/C(=N\NC(=O)c1nnn(-c2nonc2N)c1C(C)C)c1cc(C)sc1C	-5%	-1%	-2%	nt	17µM*	7%
COC(=O)c1ccc(COC(=O)c2cc3ccccc3oc2=O)cc1	15%	3%	6%	nt	?	-2%
CC(CCC(=O)O)C1CCC2C3CC[C@@H]4CCCC[C@@]4(C)C3CC[C@@]12C (some centres undefined)	nt	nt	nt	2%	nt	nt
O=C(Cn1c(SCc2ccccc2F)nc2ccncc21)Nc1ccccc1C(F)(F)F	nt	nt	nt	0%	?	nt
CC(C)(C)c1cc(NC(=O)c2ccco2)no1	0.63µM*	1.8µM*	1.3µM*	nt	5.4µM*	-12%
SMILES	Rab9 promoter act	NPC1 promoter act	ELG1 genotox	SMN2 splice enh	FLuc modulator	uPA generation
COc1ccc(C(=O)/C=C2/c3ccccc3CC(C)(C)N2C)cc1	-14%	-34%	9%	-15%	5.4µM*	?
CCOC(=O)CSC1=NC(=O)/C(=C/c2ccc(OC)cc2)S1	-32%	-27%	?	-10%[1.84 µM]	13µM*	-10%
O=C(COc1ccccc1)Nc1ccncc1Cl	18%	22%	11%	nt	?	1%
COc1ccc(Cl)cc1NC(=O)CN(C)C(=O)CCCNC(=O)c1ccc(Cl)cc1	-4%	-1%	1%	nt	13µM*	?
CCN(CC)c1ccc(/C=N/Nc2cccc(C)c2)c(O)c1	1%	16%	14%	?	?	5%
c1ccc(CSc2nnc(-c3c[nH]c4ccccc34)o2)cc1	?	?	?	?	8.5µM*	5%
CC1=NN(C(N)=S)C(=O)C1N=Nc1ccc(Cl)cc1Cl (centres undefined)	4.5µM*	3.2µM*	?	nt	24µM*	6%
Cc1c(-c2nnc(SCC(=O)Nc3ccc(Cl)cc3)o2)nnn1-c1ccc(F)cc1	nt	nt	nt	nt	-3%	nt
O=C(Nc1ccc(NC(=S)NC(=O)c2ccccc2F)cc1)c1cccs1	1%	-2%	-12%	17%	-5%	0%
CCc1ccc(-c2nc(SCC(=O)NCC3CCCO3)c(-c3ccc(C)cc3)[nH]2)cc1 (centres undefined)	nt	nt	nt	10%	4%	nt
COc1cc(-c2nc3ccccn3c2/N=C/c2ccccc2)ccc1O	-2%	2%	12%	9%	?	-9%
Cc1ccc(-n2nc3ccc(NC(=O)c4oc5ccc(C)cc5c4C)cc3n2)cc1	nt	nt	nt	14%	-14%	nt
CC1=C[N+](=O)c2ccccc2[N+]1=O	nt	nt	nt	-7%[9.22 µM]	nt	nt
Cc1ccc(C(=O)/C=C/Nc2cccc(O)c2)cc1	?	28%	4.1µM*	25µM*	0.38µM*	?
CN(C(=O)c1cc2c(=O)n3ccccc3nc2n1C)C1CCCCC1	3.2µM*	2µM*	4.6µM*	nt	12µM*	?
CC1=CN2C(=N)/C(=C/c3cn(CCCOc4ccccc4C)c4ccccc34)C(=O)N=C2S1	?	?	?	-48%	-8%	1%
CC1=NN(C(N)=S)C(=O)C1N=Nc1ccccc1C(=O)O (centres undefined)	7%	-2%	-4%	nt	5%	32%
CCOCCCn1c(SCC(=O)Nc2ccc(F)cc2)nc2c(sc3ccccc32)c1=O	nt	nt	nt	nt	1%	nt
COc1cc(NC(=O)c2ccc3nsnc3c2)cc(OC)c1OC	4%	-1%	6%	nt	-4%	5%
O=C(COc1ccccc1F)NC1CC(=O)N(c2ccc3c(c2)OCCO3)C1 (centres undefined)	nt	nt	nt	nt	4%	nt
Cc1ccc(NC(=O)c2ncc(Cl)c(Cl)c2Cl)cc1C	2.8µM*	-3%	?	?	-15%	-1%
CSCCC(=O)N1CCC(n2nccc2NC(=O)c2ccc3c(c2)OCO3)CC1	4µM*	2.8µM*	?	nt	12µM*	4%
COCC(C)NC(=O)CSc1ncnc2sc(-c3ccccc3)cc12 (centres undefined)	-3%	-3%	-7%	nt	?	0%
Cc1cc(C(=O)Nc2cc(C(C)(C)C)on2)c(C)o1	2.8µM*	?	?	nt	9.5µM*	?
Clc1cccc(Cl)c1CSc1nnc(/C=C/c2ccccc2)o1	0%	1%	1%	-4%	-13%	0%
